High-throughput results: PubChem BioAssay, National Center for Advancing Translational Sciences (NCATS)
An excerpt weighted towards active compounds, which were near 21% of everything screened.
CHX counter – Cycloheximide Counterscreen for Small Molecule Inhibitors of Shiga Toxin; cell reporter, cycloheximide protein synthesis inhibition counterscreen; max response, %; hit rate 12% among 300,000; in the data active means max response mostly above about 13%, no sharp cut-off; inactive means mostly below about 14%; further: read at 38.3 µM for the half of the compounds with a filed dose
Shiga inhibitor – A qHTS for Small Molecule Inhibitors of Shiga Toxin. hit rate 9.2% among 290,000. Vero cells, Shiga toxin protein synthesis inhibition reporter. inhibition, % at 38.7 µM. AID 2315, 2010; in the data active means inhibition mostly above about 28%, no sharp cut-off; inactive means mostly below about 43%
Pf growth 96h – Primary qHTS for delayed death inhibitors of the malarial parasite plastid, 96 hour incubation | P. falciparum luciferase reporter growth, 96 h | Potency, µM (highest dose often 28.7 µM), actives largely listed as inhibitors | hit rate 6.9% among 320,000 | AID 504834, 2011
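Two parasite generations (96 h, 37 C, 5% CO2) of compound exposure in infected erythrocytes (0.05% parasitemia, 2% hematocrit). Luciferase-reporter P. falciparum; decreased luminescence indicates inhibited growth, aimed at apicoplast-acting delayed death.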
HCV inhibitor – qHTS Assay for Inhibitors of Hepatitis C Virus (HCV); hit rate 3.4% among 340,000; AID 651820, 2012; Potency, µM (top dose mostly 41.8 µM), actives largely listed as inhibitors; Huh7.5.1 HCVcc-Cre infection, luciferase reporter, 44 h
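Luciferase read-out (15 sec integration) after a 15 min room-temperature substrate step quantifies HCVcc-Cre infection. Cells, 1,000 per well, had compound added 4 h post-plating, then virus at ~0.5 moi, and were cultured 44 h.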
Pf growth 48h – Primary qHTS for delayed death inhibitors of the malarial parasite plastid, 48 hour incubation; P. falciparum luciferase growth in erythrocytes, 48 h; Potency, µM (top dose mostly 28.7 µM), most hits filed as inhibitors; hit rate 5.9% among 310,000
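Parasite viability was followed by luminescence of a genomically integrated firefly luciferase. Cultures held 0.1% parasitemia at 2% hematocrit (final), incubated under 5% CO2 at 37 C.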
HCMV antiviral – qHTS Assay for inhibitors of the human cytomegalovirus (HCMV); HFF cells, HCMV-luciferase reporter, 72 h; stronger effect = lower value; activity change, negative = inhibition, % at 57.5 µM; hit rate 4.5% among 410,000; AID 1259415, 2018; in the data active means activity change below about -60%; inconclusive means no clear call, values can overlap the other calls; inactive means above about -39%
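Luciferase read-out from HCMV-luciferase-infected HFFs (MOI 1 PFU/cell) 72 h post infection at 37C; compounds added after 16 h cell attachment; activity normalized between buffer-only basal and Salinomycin (10uM) inhibitor controls.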
Numbers stand for hits. Unless noted, the call rests on the fitted dose curve; in most records, active means well fitted inhibition curve with a large enough effect; inconclusive means small, poorly fitted or top-dose-only effect, or another doubt; inactive means no such curve, though single readings can be large or run the other way.

O=C1[C@H]2[C@@H](c3ccc(Cl)cc3)N3C(=O)N(c4cccc(Cl)c4)C(=O)[C@@]3(Cc3ccccc3)[C@H]2C(=O)N1C1CCCCC1 was read as Pf growth 96h 5.86µM, HCV inhibitor inactive, Pf growth 48h 2.08µM and HCMV antiviral inactive.
`COc1ccccc1NC(=O)c1cc2c(C)nn(-c3ccccc3)c2s1` gave HCMV antiviral inactive.
Screening Cc1nn(Cc2c(Cl)cccc2Cl)c(C)c1NC(=O)c1cnn2c(C(F)F)cc(-c3ccccc3)nc12 returned CHX counter inactive, Shiga inhibitor inactive, Pf growth 96h 2.6µM, HCV inhibitor inactive, Pf growth 48h inconclusive and HCMV antiviral inactive.
For COc1ccc(N=C2SC(C(=O)Nc3ccc(C(=O)O)cc3)CC(=O)N2Cc2cccs2)cc1 (stereo not given) the results were CHX counter inactive, Shiga inhibitor inactive, Pf growth 96h 7.4µM, HCV inhibitor inactive, Pf growth 48h inconclusive and HCMV antiviral inconclusive.
`Cc1c(C(=O)O)cccc1-c1ccc(/C=C2\SC(=O)NC2=O)o1` gave CHX counter inactive, Shiga inhibitor inactive, Pf growth 96h inactive, HCV inhibitor inactive, Pf growth 48h inactive and HCMV antiviral inactive.
For O=C(CC1(O)C(=O)Nc2ccccc21)c1ccc(-n2cnnn2)cc1 (stereo not given) the results were CHX counter 24, Shiga inhibitor inactive, Pf growth 96h inconclusive, HCV inhibitor inactive, Pf growth 48h inactive and HCMV antiviral inactive.
Screening Cc1ccc(C(=O)COC(=O)c2ccc(-c3cnc4ccccc4n3)cc2)cc1C returned CHX counter 14.5, Shiga inhibitor inactive, Pf growth 96h inactive, HCV inhibitor inactive, Pf growth 48h inactive and HCMV antiviral inactive.
For CCC(NC(=O)Nc1nccs1)(C(F)(F)F)C(F)(F)F the results were CHX counter inactive, Shiga inhibitor inactive, Pf growth 96h inconclusive, HCV inhibitor inactive, Pf growth 48h inactive and HCMV antiviral inactive.
Screening CCCCC(=O)NC(c1cccs1)c1cc(Cl)c2cccnc2c1O (stereo not given) returned CHX counter inactive, Shiga inhibitor inactive, Pf growth 96h inactive, HCV inhibitor 2.2µM, Pf growth 48h 0.74µM and HCMV antiviral -100.
For CC(C)N(N=Nc1ccc([N+](=O)[O-])cc1)C(C)C the results were CHX counter inactive, Shiga inhibitor inactive, Pf growth 96h inconclusive, HCV inhibitor inactive, Pf growth 48h inconclusive and HCMV antiviral inactive.
For Nc1nonc1C(=O)N1CCCC1 the results were CHX counter inactive, Shiga inhibitor inactive, Pf growth 96h inactive, HCV inhibitor inactive, Pf growth 48h inactive and HCMV antiviral inactive.
Screening Cc1ccc(C(=O)NCc2ccc3c(c2)CCN3C(=O)c2ccc(C)cc2)cc1 returned HCMV antiviral -64.
For Cc1cccc(N(Cc2cc3ccc(C)cc3[nH]c2=O)C(=O)c2ccco2)c1 the results were CHX counter inactive, Shiga inhibitor inactive, Pf growth 96h 10µM, HCV inhibitor inconclusive, Pf growth 48h inconclusive and HCMV antiviral inactive.
Screening CC(=O)c1cccc(NC(=O)c2ccc3c(c2)C(=O)N(Cc2cccnc2)C3=O)c1 returned CHX counter inactive, Shiga inhibitor inactive, Pf growth 96h inactive, HCV inhibitor inactive, Pf growth 48h inactive and HCMV antiviral inactive.
Screening Cc1ccc(-c2cc([C@H]3[C@H]4C=CC[C@@H](C)[C@@H]4C(=O)N3Cc3ccccc3)ccc2F)cc1 returned CHX counter inactive, Shiga inhibitor inactive, Pf growth 96h inconclusive, HCV inhibitor inactive, Pf growth 48h 10µM and HCMV antiviral inactive.
COC(=O)c1ccc(S(=O)(=O)N2CCN(CCO)CC2)n1C was read as CHX counter inactive, Shiga inhibitor inactive, Pf growth 96h inactive, HCV inhibitor inactive, Pf growth 48h inactive and HCMV antiviral inactive.
Cc1ccc(C(=O)NC(=S)Nc2ccc(NC(=O)c3cccc(Cl)c3)cc2)cc1 was read as CHX counter inactive, Shiga inhibitor inactive, Pf growth 96h inconclusive, HCV inhibitor inactive, Pf growth 48h inconclusive and HCMV antiviral inconclusive.
CCOC(=O)c1cc(-c2ccc(OC)c(S(=O)(=O)N3CCN(c4ccccc4)CC3)c2)on1 was read as HCMV antiviral inactive.
For CN(CCOc1ccc(Cl)cc1)C(=O)c1cccc(S(=O)(=O)N2CCN(c3ccc(F)cc3)CC2)c1 the results were HCV inhibitor 2.82µM.
For CC(c1ccccc1)n1c(N2CCNCC2)nc2c1c(=O)[nH]c(=O)n2C (stereo not given) the results were CHX counter inactive, Shiga inhibitor inactive, Pf growth 96h inactive, HCV inhibitor inactive, Pf growth 48h 8.3µM and HCMV antiviral inactive.
